Sampled rows, rich in hits. Any-hit rate of the full collection: about 6.1%.
ATXN2 expr inh: Primary qHTS for Inhibitors of ATXN expression; AID 1745845, 2022; Potency, µM (highest dose often 57 µM), without a hit: at the highest dose activity change, negative = inhibition, actives largely listed as inhibitors; HEK-293 ATXN2-luciferase reporter, luminescence, 24 h; 360,000 compounds, 0.72% hits; further: on the % scale 0 is the no-effect control and ±100 the full control effect; nearly all actives have a fitted effect of over 55% in size
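ATXN2-luciferase reporter cells (luciferase flanked by upstream and downstream ATXN2 gene portions) were treated 24 h at 37 °C with compounds at up to 57 uM. SteadyGlo luminescence gave expression; GF-AFC fluorescence gave viability.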
ATXN viability: Viability Counterscreen for Primary qHTS for Inhibitors of ATXN expression; AID 651635, 2014; 400,000 compounds, 0.49% hits; Potency, µM (doses to about 56.7 µM), usual class: cytotoxic; S2 cells (HEK-293 line with an ATXN2-luciferase reporter) viability, CellTiter-Fluor protease fluorescence, 24 h; further: nearly all actives have a fitted effect of over 40% in size
TGFb inhibitor: qHTS for Inhibitors of TGF-b. HepG2 CAGA-GFP TGF-b/SMAD3 reporter, GFP fluorescence, 18 h; TGF-beta stimulated, 500 pg/mL final. Potency, µM (series often up to 46.1 µM), inactives show at the highest dose activity, negative = inhibition, actives largely listed as inhibitors. 410,000 compounds, 1.2% hits. AID 588855, 2011; further: on the % scale 0 is the no-effect control and ±100 the full control effect; nearly all actives have a fitted effect of over 65% in size
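Using HEPG2 CAGA-GFP reporter cells at 1000 cells/well, we pinned test compounds, stimulated with recombinant TGF-beta (500 pg/mL final) and measured total well GFP after 18 h.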
VP16 counter: VP16 counterscreen qHTS for inhibitors of ROR gamma transcriptional activity. Drosophila S2 Gal4-VP16 UAS-luciferase, luminescence, 20 h. Potency, µM (doses to about 53.6 µM), for inactives: at the highest dose activity, negative = inhibition, actives largely listed as inhibitors. 310,000 compounds, 3.5% hits;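 further: Gal4-VP16 expression switched on by copper sulfate through the metallothionein promoter; on the % scale 0 is the no-effect control and ±100 the full control effect; nearly all actives have a fitted effect of over 50% in size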
RORgamma inh: qHTS for inhibitors of ROR gamma transcriptional activity | Drosophila S2 Gal4-RORgamma UAS-luciferase reporter, 20 h | 310,000 compounds, 5.4% hits | AID 2551, 2010 | Potency, µM (highest dose often 53.6 µM), for the others: at the top dose activity change, negative = inhibition, actives largely listed as inhibitors | Nuclear receptor ROR-gamma (Mus musculus), P51450; further: on the % scale 0 is the no-effect control and ±100 the full control effect; nearly all actives have a fitted effect of over 60% in size
Target sequence (P51450 whole entry, looked up, the tested form may be a part): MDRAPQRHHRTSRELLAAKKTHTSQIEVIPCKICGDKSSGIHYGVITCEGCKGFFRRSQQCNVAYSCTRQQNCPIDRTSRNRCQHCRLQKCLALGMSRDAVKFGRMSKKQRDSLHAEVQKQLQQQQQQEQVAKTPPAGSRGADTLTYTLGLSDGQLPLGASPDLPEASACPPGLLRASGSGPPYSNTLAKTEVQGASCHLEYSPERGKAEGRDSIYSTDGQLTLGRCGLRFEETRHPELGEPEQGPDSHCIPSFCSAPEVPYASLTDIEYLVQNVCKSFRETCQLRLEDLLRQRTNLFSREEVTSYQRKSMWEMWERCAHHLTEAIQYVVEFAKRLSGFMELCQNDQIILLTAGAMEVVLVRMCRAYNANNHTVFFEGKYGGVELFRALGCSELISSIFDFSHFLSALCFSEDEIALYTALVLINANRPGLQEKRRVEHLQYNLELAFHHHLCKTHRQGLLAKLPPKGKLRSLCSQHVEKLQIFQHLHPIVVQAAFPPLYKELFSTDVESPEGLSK
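Read-out: Photinus luciferase luminescence; inhibitors lower reporter signal. Insect Schneider cells with Gal4-ROR gamma fusion under metallothionein promoter, UAS reporter; 700 uM final copper sulfate induction, 20 hr, ambient temperature.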
HepG2 viability: qHTS for Inhibitors of TGF-b: Cytotox Counterscreen. HepG2 CAGA-GFP viability, ATP luminescence, 18 h. Potency, µM (doses to about 46.1 µM), inactives show at the top dose activity change, negative = cytotoxicity, most hits filed as cytotoxic. 410,000 compounds, 0.76% hits. AID 588856, 2011
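CellTiter-Glo luminescence gave cytotoxicity after 18 hours at 37 degrees C. The cells were HepG2 CAGA-GFP in 1% FBS DMEM, stimulated with 500 pg/mL TGF-beta after compound addition. %Activity was normalised to no-cell wells (complete cell-killing) and DMSO (no toxicity), and curves were fitted and classified.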
* marks the source's active call; other numbers are inactive results; i = inactive; ? = inconclusive; . = no result shown; [ ] = remark or other dose. The call rests on the fitted dose curve; in most records, active means well fitted curve in the direction sought with a large enough effect; inconclusive means small, poorly fitted or top-dose-only effect, or another doubt; inactive means no such curve, though single readings can be large; an effect the other way counts as inactive or inconclusive. Potency means the concentration at half of the fitted maximal effect.

SMILES	ATXN2 expr inh	ATXN viability	TGFb inhibitor	VP16 counter	RORgamma inh	HepG2 viability
O=C(NC1CCCCC1)C(c1cccnc1)N(C(=O)CCl)c1ccccc1Cl (stereo not given)	-29.3%	i	-25.9%	0.0%	?	1.5%
Cc1cc(C)nc(-n2nc(C)cc2NC(=O)c2cccc(S(=O)(=O)N(C)C)c2)n1	-5.5%	i	0.9%	-3.4%	?	1.3%
Cc1[nH]c(C=C2C(=O)Nc3ccccc32)c(C)c1CCC(=O)O	1.09µM*	.	.	.	.	.
O=C(c1cccc([N+](=O)[O-])c1)N1c2nc(-c3ccco3)nn2C2(CCCCC2)[C@@H]2CCCC[C@@H]21	.	.	?	.	.	-12.9%
Cc1ccc(-c2nc3ccccc3n2C)o1	-5.1%	i	-2.9%	?	11.2µM*	-62.4%
CC(C)CNC(=S)NC(=O)c1ccc([N+](=O)[O-])cc1	26.0%	i	-3.8%	14.1µM*	4.47µM*	-10.4%
COc1ccc(NC(=O)CSC2=Nc3ccccc3C3=NC(Cc4ccccc4)C(=O)N23)cc1Cl (stereo not given)	-17.6%	?	-0.6%	.	.	1.5%
CN(C)CCC(=O)N1C/C(=C/c2ccccc2)C(=O)/C(=C\c2ccccc2)C1	2.12µM*	4.23µM*	2µM*	.	.	-126.2%
Cc1cccc(C(=O)NCc2nc(-c3cccc(NC(=O)C4CCCN(C)C4)c3)oc2C)n1 (stereo not given)	.	i	.	.	.	.
N=C1SCC(=O)N1c1ccccc1Cl	-12.9%	i	-9.3%	2.4%	1.9%	-9.0%
O=C(Cn1c2ccccc2c(=O)c2ccccc21)N/N=C/c1ccc(N2CCCC2)c([N+](=O)[O-])c1	31.6µM*	.	-21.0%	?	?	-50.2%
CCCCCCCCCCn1ccc(=N)cc1	?	i	?	?	7.94µM*	-49.0%
c1nc2nc(Nc3ccc(N4CCOCC4)cc3)nc(NC3CCCCC3)c2[nH]1	24.3µM*	.	.	?	-96.1%	.
CCOc1nc(NC2CCCCC2)nc(NC(C)(C)C)n1	-6.8%	i	-16.2%	15.8µM*	?	-11.2%
O=C(Nc1nnc(SCC(=O)N2CCCc3ccccc32)s1)c1ccccc1	13.2%	i	-6.3%	?	6.31µM*	9.0%
Cc1oc(=O)c(NC(=O)c2ccccc2)cc1C(N)=O	-6.1%	i	6.4%	-10.3%	1.5%	2.5%
CCCn1c(C)nc2cc(Cl)c(N3CCN(c4nc(-c5ccc(C)cc5)cs4)CC3)cc21	-32.7%	?	?	?	4.47µM*	16.1%
COCc1cc(C)nc2sc3c(=O)n(-c4cc(C)ccc4C)nnc3c12	.	.	5.7%	.	.	7.0%
CCN(CC)CCn1c(=S)[nH]c2cc3c(cc2c1=O)OCO3	-3.4%	i	-0.2%	-2.7%	-41.2%	-21.6%
CCCCn1c(=O)[nH]c(=O)c2c1nc(CN1C(=O)c3ccccc3S1(=O)=O)n2CCC	4.6%	i	-6.6%	?	?	-19.0%
CCc1cc2c(=O)c(-c3cnn(-c4ccccc4)c3)coc2c(CN2CCOCC2)c1O	?	i	?	2.0%	?	0.2%
O=C(N=Nc1c(O)n(Cc2ccccc2)c2ccccc12)c1cc2ccccc2cc1O	-33.5%	.	-3.9%	-46.2%	?	-7.5%
O=C(Nc1ccccc1)c1nnsc1S(=O)c1ccc(Cl)cc1 (stereo not given)	?	?	?	4.47µM*	15.8µM*	-88.6%
COc1cc(SC)ccc1C(=O)Nc1ccc(C)cc1	100.9%	i	-5.7%	20µM*	?	-25.7%
O=C(CSc1nccn1Cc1ccc(F)cc1)Nc1nc2ccccc2s1	?	i	?	.	.	-20.1%

Compound activity deposited in PubChem BioAssay by National Center for Advancing Translational Sciences (NCATS).
